# MCL1 BIM primary: inhibitors of MCL1 binding to BIM-BH3, primary screen, biochemical, fluorescence polarization | Induced myeloid leukemia cell differentiation protein Mcl-1 (Homo sapiens), Q07820 | GST-MCL1 / FITC-Bim-BH3 fluorescence polarization | inhibition, % at 10.9 µM | hit rate 0.68% among 320,000;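 active = inhibition above the mean inhibition of all tested compounds plus 3 SD, set per campaign, cut at about 40% in these data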;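 note: 0% = DMSO wells and 100% = unlabeled Bim-BH3 peptide control; higher means more loss of mP so more displacement of Bim peptide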
# Bcl-xL primary: inhibitors of human Bcl-xL, primary screen, biochemical, fluorescence polarization, HTS. GST-Bcl-xL / FITC-Bim BH3 peptide fluorescence polarization. inhibition, % at 10.9 µM. hit rate 0.7% among 320,000;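 active = inhibition above the mean of all tested compounds plus 3 SD, cutoff set per campaign, cut at about 30% in these data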;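 note: 0% = DMSO wells and 100% = unlabeled Bim-BH3 peptide competitor; inhibitors lower millipolarization by displacing the labeled peptide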
# EBV gp42 block: Epstein-Barr virus gp42 inhibitors, primary screen, biochemical, uHTS, fluorescence polarization. hit rate 0.42% among 220,000. Fluorescence polarization binding assay, mP read-out. Glycoprotein 42 (Epstein-Barr virus (strain AG876)), Q1HVG2. AID 1085, 2008. inhibition, % (tested at 21.74 µM); in the data active = inhibition above about 50%
# Target sequence (Q1HVG2 whole entry, looked up): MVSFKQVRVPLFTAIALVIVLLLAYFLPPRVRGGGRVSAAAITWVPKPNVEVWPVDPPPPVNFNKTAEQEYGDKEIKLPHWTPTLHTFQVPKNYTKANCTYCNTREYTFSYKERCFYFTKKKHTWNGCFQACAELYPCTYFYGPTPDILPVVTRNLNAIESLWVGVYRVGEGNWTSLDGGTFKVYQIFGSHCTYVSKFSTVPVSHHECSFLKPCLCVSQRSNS
# GLD-1 TGE inh: GLD-1/TGE RNA complex disruptors, primary screen, biochemical, fluorescence polarization; purified GLD-1 + fluorescein TGE RNA; inhibition, % at 5.96 µM; AID 2280, 2010; Female germline-specific tumor suppressor gld-1 (Caenorhabditis elegans), Q17339; hit rate 0.44% among 320,000;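 active = percent inhibition above a per-plate cutoff, the plate mean of test compounds plus 3 SD, cut at about 30% in these data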;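 note: 0% = DMSO wells with GLD-1 and probe and 100% = wells lacking GLD-1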
# MEX-5 binding: MEX-5 zinc finger RNA-binding disruptors – biochemical, C. elegans, fluorescence polarization, MLPCN library, primary screen; activity score (negative = inhibition of binding), % at 10 µM; MEX-5/FITC-TCR2 RNA binding; active compounds read low; hit rate 0.38% among 300,000; AID 1832, 2009;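 active = inhibition past about -25% in most replicates, and total fluorescence under double the plate's negative control median, limit read from the data; inconclusive = replicates evenly split on the limit, or fluorescence at least double controls; inactive = too little inhibition in most replicates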;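 note: 0% = DMSO and -100% = 5 µM competing unlabeled TCR2 RNA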
# BCLXL inh confirm: Bcl-xL inhibitors blocking Bim BH3 binding, confirmation, counter-screen for MCL1 inhibitor project, biochemical, fluorescence polarization; shares compounds with MCL1 BIM primary; GST-Bcl-xL / FITC-Bim BH3 peptide FP binding; inhibition, % at 10.9 µM; hit rate 54% among 1,700;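 active = inhibition above a cutoff equal to the mean inhibition of all tested compounds plus 3 SD, cut at about 30% in these data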;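 note: 0% = DMSO wells and 100% = unlabeled Bim BH3 control peptide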
# MCL1 BIM confirm: inhibitors of MCL1 binding to BIM-BH3, confirmation, biochemical, fluorescence polarization, triplicate | shares compounds with MCL1 BIM primary | GST-MCL1 / FITC-Bim-BH3 fluorescence polarization | inhibition, % at 10.9 µM | hit rate 61% among 1,700;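 active = inhibition above the average of all tested compounds plus 3 SD, cut at about 40% in these data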;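 note: 0% = DMSO wells and 100% = unlabeled Bim-BH3 control peptide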
# * hit, by the source's call; u = inconclusive; x = no result given; + = active, no number. Compounds with a hit are over-represented: about 1.3% of the library has one in this group of screens.
SMILES,MCL1 BIM primary,Bcl-xL primary,EBV gp42 block,GLD-1 TGE inh,MEX-5 binding,BCLXL inh confirm,MCL1 BIM confirm
COc1cc(CC2(CCc3ccncc3)C(=O)NC(=O)NC2=O)cc(OC)c1OC,1,1,3,0,-1,x,x
Cn1cc(C=C2C(=O)NC(=O)NC2=O)c2ccccc21,+,+,x,6,u,+,+
CCN(CC)c1ccc(CNCCc2ccc(F)cc2)cc1,-3,4,-20,0,0,x,x
CN(C)[C@@H]1C(=O)C(C(N)=O)=C(O)[C@@]2(O)C(=O)C3=C(O)c4c(O)cccc4[C@@](C)(O)C3[C@H](O)C12 (stereo not given in full),+,153*,x,77*,-11,37*,87*
Nc1ccc2ccc3cccc[n+]3c2c1,+,+,x,63*,u,+,+
Cc1cc2c(C(F)(F)F)cc(=O)oc2c2c1NCCC2,146*,112*,-39,112*,-1,95*,94*
CC(C)(O)[C@H]1O[C@H]2CC[C@@]3(C)[C@@](O)(CC[C@H]4Cc5c([nH]c6ccccc56)[C@@]43C)C2=CC1=O,100*,83*,53*,74*,-28*,60*,76*
CN(C)C(=O)Oc1ccc(OCc2nc3ccccc3[nH]2)cc1,5,6,-26,-3,-2,x,x
CCOc1ccc(N2C(=O)/C(=C/c3ccco3)C(=O)NC2=S)cc1,-25,-18,x,-22,1,x,x
CC(=O)n1cc(C=C2C(=O)NC(=O)NC2=O)c2ccccc21,-3,3,x,3,-4,x,x
O=c1cc(C(F)(F)F)c2cc3c4c(c2o1)CCCN4CCC3,+,+,150*,+,u,179*,+
CN(C)[C@@H]1C(=O)C(C(N)=O)=C(O)[C@@]2(O)C(=O)C3=C(O)c4c(O)ccc(Cl)c4[C@@](C)(O)C3C[C@@H]12 (stereo not given in full),x,x,-6,x,x,x,x
Cc1cccc(N2CCc3c2nc2ccccc2c3N)c1,11,16,-4,11,-2,x,x
CCN(CC)c1ccc(N=Cc2c(O)n(-c3ccc(OC)cc3)c(=O)[nH]c2=O)cc1,41*,26,102*,-3,-34*,113*,26
COc1ccc2c(c1)NP(=S)(Oc1ccccc1)N2 (stereo not given),57*,50*,9,13,-47*,56*,82*
CN(C)C1C(=O)C(C(N)=O)=C(O)C2(O)C(=O)C3=C(O)c4c(O)cccc4C(C)(O)C3CC12 (stereo not given),62*,30*,x,9,u,14,20
Cc1ccc2c(c1)C1CN(C)CCC1N2C(=O)/C=C/c1ccc2c(c1)OCO2 (stereo not given),2,1,-8,0,1,x,x
CN1CCc2cc3c(c4c2C1Cc1ccccc1-4)OCO3 (stereo not given),+,166*,x,94*,u,77*,87*
O=c1[nH]c(=S)n(-c2ccc(Br)cc2)c(O)c1C=Nc1ccc(N2CCOCC2)cc1,+,170*,86*,-19,-2,+,+
CC1(C(=O)O)CCCC2(C)c3cc(O)ccc3CCC12 (stereo not given),0,2,x,0,-1,x,x
Cc1ccccc1N1C(=O)/C(=C/c2ccco2)C(=O)NC1=S,98*,97*,x,6,-2,97*,99*
